High-throughput results from PubChem BioAssay.
Most compounds without a hit are left out; they make up all but 7.1% or so of the library.
SW480 rerep: A quantitative high throughput screen for small molecules that induce DNA re-replication in SW480 colon adenocarcinoma cells; SW480 DNA re-replication, Hoechst DNA content imaging, 48 h; hit rate 1.8% among 340,000; Potency, µM (doses to about 46.1 µM), inactives show at the top dose re-replication activation, most hits filed as activators; also: potency is read from the fitted curve at half-maximal effect; % of control where 0% means no effect; nearly all actives have a fitted effect of over 55% in size
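Per well, 250 cells were exposed to pinned compound for 48 hr. Nuclear DNA was visualised with Hoechst (40 min, 37 C) and total object intensity recorded by fluorescence scanning.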
MCF10A rereplic: A quantitative high throughput screen for small molecules that induce DNA re-replication in MCF 10a normal breast cells | MCF 10A DNA re-replication, Hoechst nuclear intensity, 48 h | Potency, µM (doses to about 46.1 µM), inactives show at the highest dose activity, positive = re-replication, usual class: activators | hit rate 2.9% among 350,000 | AID 624296, 2012; also: potency is read from the fitted curve at half-maximal effect; % of control where 0% means no effect; nearly all actives have a fitted effect of over 50% in size
ATXN2 expr inh: Primary qHTS for Inhibitors of ATXN expression | AID 1745845, 2022 | HEK-293 ATXN2-luciferase reporter, luminescence, 24 h | Potency, µM (top dose mostly 57 µM), for the others: top-dose activity change, negative = inhibition, actives largely listed as inhibitors | hit rate 0.72% among 360,000; also: potency is read from the fitted curve at half-maximal effect; % is scaled to controls: 0 for no effect and ±100 for the full control effect; nearly all actives have a fitted effect of over 55% in size
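qHTS (up to 57 uM final) was run with 24 h compound exposure of reporter cells at 37 °C. Each well was multiplexed: SteadyGlo luminescence measured ATXN2-luciferase expression after a fluorogenic Gly-Phe-AFC viability readout (25 uM final).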
PINK1 modulator: A Quantitative High throughput Screen to Identify Chemical Modulators of PINK1 Expression. PINK1 immunofluorescence, high-content cytometry, 24 h. Potency, µM (series often up to 76.6 µM), inactives show at the highest dose activation (PINK1 increase), hits mostly activators. hit rate 0.2% among 410,000; active = well fitted activation curve with a large enough effect; inconclusive = small, poorly fitted or top-dose-only effect; cell line not stated here; also: potency is read from the fitted curve at half-maximal effect; % of control where 0% means no effect; nearly all actives have a fitted effect of over 65% in size
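Readout is PINK1 immunofluorescence, quantified alongside mitochondrial, cell and nuclear markers by laser-scanning microplate cytometry. Cells from a stable line were exposed to compound titrations (5 concentrations) for 24 hours, with CCCP controls.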
S2 tox: Viability Counterscreen for Primary qHTS for Inhibitors of ATXN expression | S2 cells (HEK-293 line with an ATXN2-luciferase reporter) viability, CellTiter-Fluor protease fluorescence, 24 h | Potency, µM (highest dose often 56.7 µM), most hits filed as cytotoxic | hit rate 0.49% among 400,000 | AID 651635, 2014; also: potency is read from the fitted curve at half-maximal effect; nearly all actives have a fitted effect of over 40% in size
IL-1B inflam inh: qHTS for Inhibitors of Inflammasome Signaling: IL-1-beta AlphaLISA Primary Screen | THP-1 LPS/ATP IL-1B secretion, AlphaLISA, 16 h; stronger effect = lower value | activity change, % at 57.5 µM | hit rate 4.7% among 360,000 | AID 743279, 2014; in the data active = activity change below about -50%; inconclusive = mostly about -30% to -49%; also: % is scaled to controls: 0 for no effect and ±100 for the full control effect
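Secreted IL-1B measured by AlphaLISA bead assay after 16 h compound exposure of THP-1 cells; compounds (final up to 57.5 uM) added 1 h before LPS (250 ng/mL) and ATP (1.25 mM) stimulation; lower signal means less secretion.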
The depositor's hits bear a star; [ ] = another dose, or the depositor's remark. Unless noted, calls follow the shape of the dose curve; as a rule, active = well fitted curve in the direction sought with a large enough effect; inconclusive = small, poorly fitted or top-dose-only effect, or another doubt; inactive = no such curve, though single readings can be large; an effect the other way counts as inactive or inconclusive.

`Nc1nc(=O)n([C@H]2C[C@H](O)[C@@H](CO)O2)cc1F` gave ATXN2 expr inh 0.31µM*.
Cc1c(C(=O)Nc2c(F)cccc2F)sc2ncnc(N3CCN(c4ccccc4)CC3)c12 was read as SW480 rerep -2%, MCF10A rereplic inconclusive, PINK1 modulator -1%, S2 tox inactive and IL-1B inflam inh -57*.
For Cc1ccc(Nc2nc(N3CCOCC3)nc(N3CCOCC3)n2)cc1C the results were SW480 rerep -8%, MCF10A rereplic inconclusive, PINK1 modulator -1%, S2 tox inactive and IL-1B inflam inh -60*.
Screening COc1cccc(C(=O)NC(C)c2cccc3ccccc23)c1OC (stereo unspecified) returned SW480 rerep 1%, MCF10A rereplic -14%, ATXN2 expr inh 11%, PINK1 modulator 1%, S2 tox inactive and IL-1B inflam inh -65*.
Screening CCOc1cc(N2CCOCC2)c(OCC)cc1NC(=O)COC(=O)CCOc1cc(C)ccc1C returned SW480 rerep 0%, MCF10A rereplic inconclusive, ATXN2 expr inh -5%, PINK1 modulator -1%, S2 tox inactive and IL-1B inflam inh -86*.
For Fc1ccc2c(c1)Sc1ccc(Cl)cc1CC2N1CCN(CCC2OCCO2)CC1 (stereo unspecified) the results were SW480 rerep inconclusive, MCF10A rereplic inconclusive, ATXN2 expr inh -26%, PINK1 modulator 0%, S2 tox inactive and IL-1B inflam inh -75*.
`CCOc1ccc(C(=O)Nc2cc(-c3ccccc3)no2)cc1` gave ATXN2 expr inh 35%, PINK1 modulator -2% and S2 tox inactive.
O=C(Nc1cccc2oc(=O)ccc12)c1ccc([N+](=O)[O-])cc1[N+](=O)[O-] was read as SW480 rerep 16µM*, MCF10A rereplic -1%, ATXN2 expr inh -10%, PINK1 modulator 1%, S2 tox inactive and IL-1B inflam inh 11.
CC(=O)Nc1ccc(Nc2ncnc3c2c(-c2ccccc2)cn3-c2ccc(C)c(Cl)c2)cc1 was read as PINK1 modulator 7%.
For O=C1/C(=C/c2cccc([N+](=O)[O-])c2)CSc2ccc(Cl)cc21 the results were SW480 rerep -8%, MCF10A rereplic -7%, ATXN2 expr inh -16%, PINK1 modulator 5%, S2 tox inactive and IL-1B inflam inh -1.
Screening O=C(Nc1ccc(Br)cn1)c1ccc(Cl)s1 returned SW480 rerep inconclusive, MCF10A rereplic inconclusive, ATXN2 expr inh 17%, PINK1 modulator 6%, S2 tox inactive and IL-1B inflam inh -5.
COc1cccc(CNC(=O)COC(=O)c2ccc(S(C)(=O)=O)c([N+](=O)[O-])c2)c1 was read as PINK1 modulator 0%.
For COc1ccc(Nc2c3c(nc4ccccc24)CCC3)cc1 the results were SW480 rerep 8%, MCF10A rereplic 1%, ATXN2 expr inh inconclusive, PINK1 modulator inconclusive and S2 tox inactive.
`CC1CCCN(C(=O)c2ccc(S(=O)(=O)N3CCC(c4nc5ccccc5s4)CC3)cc2)C1` (stereo unspecified) gave SW480 rerep 2%, MCF10A rereplic inconclusive, ATXN2 expr inh -20%, PINK1 modulator 0%[38.3 µM], S2 tox inactive and IL-1B inflam inh -70*.
`CCOc1ccccc1C(=O)Nc1ccccc1-c1ccccc1` gave SW480 rerep 14%, MCF10A rereplic 21µM*, ATXN2 expr inh 7%, PINK1 modulator 8%, S2 tox inactive and IL-1B inflam inh 13.
`Cc1c(C(=O)Nc2ccc(F)c(C(F)(F)F)c2)sc2nc(-c3ccccc3)cn12` gave PINK1 modulator 1%.
